# Assay results reported in PubChem BioAssay AID527 (NMMLSC, 2006).
# Screen size: about 24,000 compounds; about 65 (0.3%) were called active.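 Rule for the calls: active = share of bacteria positive for the green fluorescent reporter and its mean brightness both inhibited by 50% or more; inactive = the rest, inconclusive results apart.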 The list comes from a sample in which actives are over-represented; it also holds similar structures and randomly drawn compounds.
# Test: blockers of AIP-driven agr signalling in S. aureus – RNAIII-GFP reporter, flow cytometry, primary screen (AID 527);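 note: 0% = AIP-stimulated control and 100% = unstimulated bacteria without AIP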
# Conditions: S. aureus RN6390 RNAIII-GFP reporter, AIP-induced, flow cytometry 3 h, at 2 µM, stronger effect = higher value
# [1] = measured here: inhibition of GFP MFI
SMILES,inhibition,inhibition [1]
Cc1ccccc1NC(=O)c1ccccc1,-2.3% (inactive),-11.3%
CCOC(=O)CSc1nnc(NC(=O)c2cccc(S(=O)(=O)N3CCCCC3)c2)s1,-0.3% (inactive),13%
O=C(Nc1ccncc1)c1cc2ccccc2o1,0% (inactive),2.6%
COc1cccc(N2C(=O)C3CCCN3C2c2ccc(F)cc2)c1 (stereo not drawn),-4.7% (inactive),-8.4%
CC1CCCCN1S(=O)(=O)c1ccc(C(=O)Nc2nnc(-c3cccs3)o2)cc1 (stereo not drawn),65.9% (active),62.3%
O=C(O)c1cccc2c1C(=O)N(C1CCCCC1)C2,0% (inactive),21.1%
CSc1ccc(NC(=O)N2CC(C)OC(C)C2)cc1 (stereo not drawn),0% (inactive),1.1%
COc1ccccc1-c1cc(C(=O)NCCCn2ccnc2)no1,0.6% (inactive),11.9%
O=C(CCn1c(=O)[nH]c2ccccc2c1=O)NCCCN1CCN(c2cccc(Cl)c2)CC1,-4.8% (inactive),-25.8%
COc1ccc(NC(=O)c2c(SC)nsc2SC)cc1,67.4% (active),74.3%
CCCS(=O)(=O)N1CCCC(C(=O)N2CCN(c3ccccc3)CC2)C1 (stereo not drawn),-1% (inactive),-6.2%
Cc1ccccc1NC(=O)Cc1nnc(SCC(=O)N2CCN(c3ccccc3)CC2)n1C,-0.1% (inactive),7.2%
O=C(CN1CCN(S(=O)(=O)c2ccc(F)cc2)CC1)Nc1ccccc1F,11.5% (inactive),16.5%
O=C(C(Cc1ccccc1)n1cccc1)N1CCN(C2CCCCC2)CC1 (stereo not drawn),-0.8% (inactive),-1.7%
COc1cccc(N2CCN(C3CC(=O)N(c4ccc(Cl)cc4)C3=O)CC2)c1 (stereo not drawn),-2.7% (inactive),-50.4%
CC(=O)NC(Cc1ccc(F)cc1)C(=O)O (stereo not drawn),-5.3% (inactive),-7.6%
CCOc1ccc(OCC)c(NC(=O)C2CCN(S(=O)(=O)c3c(C)noc3C)CC2)c1,-1.2% (inactive),-15.6%
CCOc1ccc(CNC(=O)C2CCC(=O)N2C2CCCC2)cc1OC (stereo not drawn),3.8% (inactive),11.6%
CN(C(=O)C1CCOC1)c1nnc(-c2cccnc2)s1 (stereo not drawn),-2.1% (inactive),1.3%
COc1ccc(C(=O)NCc2cn3ccccc3n2)cc1,-9.5% (inactive),-17.4%
COc1ccc(C(=O)Nc2cccnc2)cc1C(=O)Nc1cccnc1,2.2% (inactive),2.6%

SMILES,inhibition,inhibition [1]
COC(=O)c1ccc(CN(c2ccccc2OC)S(=O)(=O)c2cccs2)o1,-0.8% (inactive),-15.8%
COc1ccc(S(=O)(=O)NC(CC(=O)NCc2ccccc2OC)c2ccco2)cc1 (stereo not drawn),-0.4% (inactive),-11.3%
Cc1onc(-c2ccccc2)c1C(=O)N1CCOCC1,0% (inactive),3.7%
COc1cccc(N(C(=O)c2ccn[nH]2)C2(C(=O)Nc3c(C)cccc3C)CCCCC2)c1,5.5% (inactive),-8%
Cc1cccc(N2CCN(Cc3c(C)n(C)n(-c4ccccc4)c3=O)CC2)c1C,-0.1% (inactive),-1.8%
COc1cccc(CN2C(=O)CCC2(C)C(=O)NC2CCCCCC2)c1 (stereo not drawn),-1.4% (inactive),-12.5%
Cc1cccc(C2c3c(n(C)c(=O)n(C)c3=O)N=C3c4ccccc4C(=O)C32)c1 (stereo not drawn),1.5% (inactive),20.3%
CCCCN=C(N)/C(C(=O)OCC)=C(\O)c1ccc(OC)cc1,0.5% (inactive),11.9%
Cc1nn(-c2ccccc2)c2c1C(=O)NC(=O)C(C)(C)C2,4.5% (inactive),27.5%
O=C(CN1CCOCC1)N1CCCc2c1c(=O)oc1ccc(OCc3ccccc3)cc21,7.9% (inactive),27.4%
CC1CCN(c2oc(-c3ccccc3F)nc2C#N)CC1,0.5% (inactive),3.2%
CCOc1ccc(NCCC(=O)c2ccc3c(c2)OCO3)cc1,-0.1% (inactive),10.4%
CCCCN(CC)C(=O)CN(C)S(=O)(=O)c1cccc2nsnc12,-1.2% (inactive),-4.3%
CC(=O)Oc1cc2c(C(=O)NCCN3CCOCC3)c(C)oc2c2ccccc12,-5.9% (inactive),-9.9%
CC1CC(C)CN(CC(=O)Nc2ccc(S(N)(=O)=O)cc2)C1 (stereo not drawn),-0.3% (inactive),-0.4%
COc1ccccc1C(=O)n1nc(-c2ccccc2)nc1N,-0.9% (inactive),-0.5%
O=C(O)C1C2C=CC(C2)C1C(=O)N1CCN(CCO)CC1 (stereo not drawn),-0.3% (inactive),-23.2%
CCOc1ccc(S(=O)(=O)n2ccnc2)c2ccccc12,3.6% (inactive),12.2%
CS(=O)(=O)NCc1ccc(C(=O)NCc2ccccc2)cc1,-0.2% (inactive),-1.2%
COc1ccc(OC)c(NC(=O)CCN2CCC(C)CC2)c1,-0.7% (inactive),-21.9%
CC(C)(C)C(=O)CCN1C(=O)C2(OCCO2)c2ccccc21,-2.2% (inactive),-21.9%

SMILES,inhibition,inhibition [1]
CC(C)(C)c1ccc(C(=O)NCCC(=O)NCc2ccco2)cc1,-2.6% (inactive),1.1%
CC(C)OCCCNC(=O)CNC(=O)c1cccs1,-1.5% (inactive),-15.3%
COc1ccc(-c2noc(COc3ccc(Cl)c(C)c3)n2)cc1,0.3% (inactive),-1.9%
CCc1ccc(N2CC(C(=O)NC3=NCCS3)CC2=O)cc1 (stereo not drawn),-0.9% (inactive),-2.9%
COC(=O)Nc1ccc(S(=O)(=O)N(C)CC(F)(F)C(F)F)cc1,-3.8% (inactive),-5.8%
OCc1n[nH]c(CO)n1,-8.3% (inactive),-35.9%
COc1ccc(N2CCN(CCNC(=O)c3nnc(Cc4c(F)cccc4Cl)o3)CC2)cc1,-1.4% (inactive),-14%
O=C(c1ccco1)N1CCN(C(=O)c2ccc(COc3ccc(F)cc3)o2)CC1,2.8% (inactive),8%
CSC1=NCCN1C(=O)c1ccc(S(=O)(=O)N2CCOCC2)cc1,-5.9% (inactive),-16.9%
COc1cccc(OCC(O)CN2CCN(CCO)CC2)c1 (stereo not drawn),-2% (inactive),-8.9%
COc1ccc(S(=O)(=O)Nc2ccc(S(=O)(=O)N3CCCCC3)cc2)cc1OC,-3.8% (inactive),-10.7%
CCOC(=O)CSC1=C(C#N)C(c2sccc2C)CC(=O)N1 (stereo not drawn),-0.9% (inactive),-28.9%
O=C(CCOc1ccccc1)NCc1ccccc1,1.7% (inactive),8.4%
COC(=O)c1ccc(NC(=O)CSc2nnc(Cc3cccn3C)n2-c2ccc(F)cc2)cc1,0.7% (inactive),2.8%
CC(=O)c1cc2c(cc1NC(=O)CN1CCCCCC1)OCO2,-3.5% (inactive),-12.2%
COC(=O)Cn1c(=NC(=O)CSCC(=O)Nc2cc(C)on2)sc2ccccc21,0.4% (inactive),4.6%
C=CCSc1nnc(Cn2c(=O)sc3ccccc32)n1C,24.2% (inactive),43.3%
Cc1ccc(NC2=NC(c3ccccc3)n3c(nc(C)cc3=O)N2)cc1 (stereo not drawn),-2.1% (inactive),-6.2%
CC1CCC(NS(=O)(=O)c2ccc3c(c2)n(C)c(=O)c(=O)n3C)CC1 (stereo not drawn),-0.4% (inactive),12.3%
CC1CCCN(C(C(=O)Nc2ccc(C(C)C)cc2)c2ccc3c(c2)OCO3)C1 (stereo not drawn),-2.3% (inactive),0.9%
Cc1ccc(CNC(=O)C2CCCN(S(C)(=O)=O)C2)cc1 (stereo not drawn),0.6% (inactive),10%

SMILES,inhibition,inhibition [1]
COc1c(F)c(F)c(C(=O)O)c(Nc2ccccc2C)c1F,-1.7% (inactive),-14%
Cc1nc2ccc(S(=O)(=O)NCC(=O)NCCN3CCCCC3C)cc2s1 (stereo not drawn),-2.2% (inactive),-14.7%
O=C(CN1C(=O)CSc2ncccc21)N1CCOCC1,-5.1% (inactive),-14.2%
C=CCn1c2ccccc2c2nnc(SC(CC)C(=O)Nc3nc(C)c(C(=O)OCC)s3)nc21 (stereo not drawn),28.9% (inactive),48.3%
C=CCOc1ccc(/C=N/n2cncn2)cc1OC,0.5% (inactive),-15.3%
CCOc1ccc(-c2nnn(CC(=O)N3CCN(c4ccc(F)cc4)CC3)n2)cc1OCC,0.7% (inactive),1.3%
CCN(CC)S(=O)(=O)c1ccc2[nH]cc(C(=O)NCCc3ccccc3)c(=O)c2c1,-0.1% (inactive),-2.7%
COc1cccc(N2CCN(C(=O)C3CCCN(S(=O)(=O)c4cnc[nH]4)C3)CC2)c1 (stereo not drawn),-1.3% (inactive),-0.6%
O=C(Cn1nc(Cc2cccnc2)c2ccccc2c1=O)NCC1COc2ccccc2O1 (stereo not drawn),5.9% (inactive),12.1%
CCCCN(C)C(=O)c1ccc2c(c1)N(CC)C(=O)c1ccccc1S2(=O)=O,-3% (inactive),-32.6%
O=S1(=O)CC(NCc2ccccc2)C(Nc2ccc(Cl)cc2)C1 (stereo not drawn),-7% (inactive),-45.9%
COC(=O)CN(c1nc(C)c(Cl)c(OC)n1)S(=O)(=O)c1ccc(C)cc1,-3.6% (inactive),-2.5%
O=C(NCCCN1CCN(C2CCCCC2)CC1)Nc1ccccc1C(F)(F)F,-9.7% (inactive),-13.2%
COc1ccccc1N1CCN(C(=O)c2cc(-c3ccc(Cl)c(Cl)c3)on2)CC1,0.6% (inactive),12%
O=C(NCCc1ccccn1)c1ccc(COc2ccccc2)o1,-0.4% (inactive),-1.9%
COc1cccc(OC)c1OCCN1CCN(C(=O)c2ccco2)CC1,-1% (inactive),4.2%
Cc1cc(NC(=O)CSc2nnc(-c3ccc(Cl)s3)o2)no1,-5.9% (inactive),-26.8%
CCOC(=O)N1CCN(CC(=O)c2c(C)[nH]c3ccccc23)CC1,-0.6% (inactive),7.3%
COc1cc2cc(CN(CCN3CCCC3)C(=O)Nc3ccccc3Cl)c(=O)[nH]c2cc1OC,-3.5% (inactive),-20.1%
COc1ccc(C2CC(c3ccc(C)cc3)Nc3ncnn32)cc1 (stereo not drawn),-0.4% (inactive),12.6%
Cc1cccc(C(=O)OCC(=O)Nc2sc3c(c2C#N)CCC3)c1,0% (inactive),-2%
